# Assay results reported in PubChem BioAssay (EPA / NIEHS).
# Inconclusive results are not listed. The source made the active and inactive calls. Rule for the calls, unless noted: active = hit-call score of the fitted dose curve at least 0.9, where 1 is the maximum; inconclusive = response in the unintended direction; inactive = score below 0.9.
# Legend:
# [1] = CEETOX_H295R_OHPREG: CeeTox H295R High-throughput Steroidogenesis Assay for OH-Pregnenolone (OHPREG) (AID 2283434; active = hit-call score of the fitted dose curve at least 0.9, where 1 is the maximum; inactive = score below 0.9); conditions: actives raise or lower the signal
# In short: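 H295R, 10 uM forskolin pre-stim 48 h; test chemical 48 h, 0.1% DMSO final. MTBE extraction, reverse-phase C18 HPLC-ESI+ MS/MS of medium. Gain/loss vs DMSO; viability by MTT in same wells.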
# [2] = target: Bile acid receptor (Homo sapiens) (UniProt Q96RI1); assay: OT_FXR_FXRSRC1_0480: Odyssey Thera (OT) 8-hour HEK293T Protein-Complementation Assay for Farnesoid X receptor/SRC-1 Co-activator (AID 2283383)
# In short: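 Readings were taken 8 h after dosing HEK293T cells in a split-reporter complementation format pairing FXR with SRC-1. Increased fluorescence relative to DMSO-treated wells defined activity.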
# [3] = target: Retinoic acid receptor RXR-alpha (Homo sapiens) (UniProt P19793); assay: OT_NURR1_NURR1RXRa_0480: Odyssey Thera (OT) 8-hour HEK293T Protein Complementation Assay for Nurr1/retinoid X receptor (RXR) (AID 2283385)
# In short: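 Gain in fluorescent complementation signal over DMSO, measured 8 hours after chemical dosing of human kidney HEK293T cells, indicated enhanced Nurr1–RXRα association.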
# [4] = target: Peroxisome proliferator-activated receptor gamma (Homo sapiens) (UniProt P37231); assay: OT_PPARg_PPARgSRC1_0480: Odyssey Thera (OT) 8-hour Protein-Complementation Assay for Peroxisome Proliferator-activated Receptor Gamma / SRC-1 Co-activator (AID 2283387)
# In short: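 HEK293T transiently transfected with PPARg and SRC-1 fused to Venus YFP fragments, compounds 8 h at 37C. Fixed, Draq5-stained cells imaged; nuclear/cytoplasmic 488 nm fluorescence ratio over at least 350 cells per image; gain fitted versus DMSO.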
# [5] = target: Peroxisome proliferator-activated receptor gamma (Homo sapiens) (UniProt P37231); assay: OT_PPARg_PPARgSRC1_1440: Odyssey Thera (OT) 24-hour Protein-Complementation Assay for Peroxisome Proliferator-activated Receptor Gamma/ SRC-1 Co-activator (AID 2283388)
# In short: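 HEK293T cells transiently transfected with PPARg and SRC-1 fused via (Gly4Ser)2 linker to split Venus YFP fragments (IFP1/IFP2) were dosed 24 h; fixed, Draq5-stained, imaged at 488/635 nm; nuclear/cytoplasmic fluorescence ratio scored versus DMSO baseline, gain-of-signal.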
# [6] = target: Retinoic acid receptor RXR-alpha (Homo sapiens) (UniProt P19793); assay: OT_NURR1_NURR1RXRa_1440: Odyssey Thera (OT) 24-hour HEK293T Protein Complementation Assay for Nurr1/retinoid X receptor (RXR) (AID 2283386)
# In short: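 Cell-based binding reporter: HEK293T cells, 24 h exposure, fluorescence-detected fragment complementation, DMSO as baseline.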
# [7] = target: Estrogen receptor (Homo sapiens) (UniProt P03372); assay: OT_ERa_GFPERaERE_0480: Odyssey Thera (OT) 8-hour HeLa Transcription Induction Assay for Estrogen Receptor (AID 2283381; active = hit-call score of the fitted dose curve at least 0.9, where 1 is the maximum; inactive = score below 0.9)
# In short: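 An 8 h HeLa transcription-induction format with a GFP reporter under ERE control, read by fluorescence microscopy; single endpoint fitted positively with DMSO as baseline.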
# [8] = target: Estrogen receptor (Homo sapiens) (UniProt P03372); assay: OT_ERa_GFPERaERE_0120: Odyssey Thera (OT) 2-hour HeLa Transcription Induction Assay for Estrogen Receptor (AID 2283382)
# In short: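 Two-hour compound treatment of HeLa cells preceded microscopy imaging of an inducible fluorescent reporter. Image-based quantification gave one endpoint, analysed for signal increase relative to DMSO controls.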
# Peroxisome proliferator-activated receptor gamma (Homo sapiens), sequence (P37231 whole entry, looked up, the tested form may be a part): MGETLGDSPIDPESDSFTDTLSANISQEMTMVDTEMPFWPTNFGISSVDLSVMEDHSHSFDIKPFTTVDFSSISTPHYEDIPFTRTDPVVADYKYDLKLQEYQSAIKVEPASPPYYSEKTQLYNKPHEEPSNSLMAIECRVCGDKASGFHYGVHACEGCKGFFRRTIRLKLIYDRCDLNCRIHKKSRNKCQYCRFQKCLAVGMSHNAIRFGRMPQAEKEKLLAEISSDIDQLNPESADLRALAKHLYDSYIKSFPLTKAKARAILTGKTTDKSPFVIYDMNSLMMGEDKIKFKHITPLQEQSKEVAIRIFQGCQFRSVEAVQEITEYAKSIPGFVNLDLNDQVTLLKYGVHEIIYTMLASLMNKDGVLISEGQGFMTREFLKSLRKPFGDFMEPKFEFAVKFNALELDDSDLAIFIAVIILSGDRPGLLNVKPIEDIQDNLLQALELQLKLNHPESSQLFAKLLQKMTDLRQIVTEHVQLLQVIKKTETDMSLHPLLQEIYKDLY
# Bile acid receptor (Homo sapiens), sequence (Q96RI1 whole entry, looked up): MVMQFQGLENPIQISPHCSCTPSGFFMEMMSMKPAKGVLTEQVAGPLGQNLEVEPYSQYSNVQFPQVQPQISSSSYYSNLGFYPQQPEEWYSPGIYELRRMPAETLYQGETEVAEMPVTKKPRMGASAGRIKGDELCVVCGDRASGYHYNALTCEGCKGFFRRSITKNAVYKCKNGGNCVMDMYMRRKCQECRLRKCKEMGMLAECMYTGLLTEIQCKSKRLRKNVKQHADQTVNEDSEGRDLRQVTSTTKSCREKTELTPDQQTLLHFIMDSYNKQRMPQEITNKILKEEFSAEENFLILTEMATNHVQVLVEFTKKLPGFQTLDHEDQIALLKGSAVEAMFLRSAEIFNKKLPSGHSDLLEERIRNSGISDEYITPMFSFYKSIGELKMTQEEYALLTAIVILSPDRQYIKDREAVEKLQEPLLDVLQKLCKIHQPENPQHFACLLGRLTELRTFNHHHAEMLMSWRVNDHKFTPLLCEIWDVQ
# Retinoic acid receptor RXR-alpha (Homo sapiens), sequence (P19793 whole entry, looked up, the tested form may be a part): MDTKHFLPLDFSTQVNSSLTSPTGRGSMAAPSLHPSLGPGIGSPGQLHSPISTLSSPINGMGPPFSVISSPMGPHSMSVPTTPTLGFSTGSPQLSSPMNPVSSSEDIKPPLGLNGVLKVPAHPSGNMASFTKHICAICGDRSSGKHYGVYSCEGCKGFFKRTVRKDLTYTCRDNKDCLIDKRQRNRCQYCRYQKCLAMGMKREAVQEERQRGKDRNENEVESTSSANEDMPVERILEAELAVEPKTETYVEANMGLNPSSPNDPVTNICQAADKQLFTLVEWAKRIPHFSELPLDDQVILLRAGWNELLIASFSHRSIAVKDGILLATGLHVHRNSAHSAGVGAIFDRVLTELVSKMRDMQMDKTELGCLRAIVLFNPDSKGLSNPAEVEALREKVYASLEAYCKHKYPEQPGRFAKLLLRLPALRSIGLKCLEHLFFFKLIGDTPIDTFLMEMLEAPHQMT
# Estrogen receptor (Homo sapiens), sequence (P03372 whole entry, looked up): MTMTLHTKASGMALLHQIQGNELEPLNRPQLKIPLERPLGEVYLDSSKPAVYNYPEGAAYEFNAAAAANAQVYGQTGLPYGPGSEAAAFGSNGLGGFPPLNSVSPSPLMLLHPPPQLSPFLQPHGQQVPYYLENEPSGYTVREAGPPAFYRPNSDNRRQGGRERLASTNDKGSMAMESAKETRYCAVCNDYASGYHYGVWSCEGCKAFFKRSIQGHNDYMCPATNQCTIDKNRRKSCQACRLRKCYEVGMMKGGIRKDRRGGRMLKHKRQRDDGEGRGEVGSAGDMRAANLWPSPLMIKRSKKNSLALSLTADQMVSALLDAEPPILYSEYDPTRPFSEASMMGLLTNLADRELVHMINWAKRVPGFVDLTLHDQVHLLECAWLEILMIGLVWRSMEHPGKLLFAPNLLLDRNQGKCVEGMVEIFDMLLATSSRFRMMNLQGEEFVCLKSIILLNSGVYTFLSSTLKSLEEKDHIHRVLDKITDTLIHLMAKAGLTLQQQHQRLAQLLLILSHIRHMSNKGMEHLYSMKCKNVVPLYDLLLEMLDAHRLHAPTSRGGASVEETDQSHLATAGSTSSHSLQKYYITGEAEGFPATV
smiles,measurement,setting,value
CC=Cc1ccc(OCC)c(O)c1,outcome,[1],inactive
O=C1OC(=O)c2c(Cl)c(Cl)c(Cl)c(Cl)c21,outcome,[2],inactive
same,outcome,[3],inactive
same,outcome,[4],inactive
same,outcome,[5],inactive
CCOC(=O)C1OC1c1ccccc1 (stereo not drawn),outcome,[3],inactive
same,outcome,[6],inactive
same,outcome,[4],inactive
CC(C)NCC(O)COc1ccc(CC(N)=O)cc1 (stereo not drawn),outcome,[7],inactive
same,outcome,[8],inactive
same,outcome,[3],inactive
same,outcome,[6],inactive
same,outcome,[4],inactive
CCC(C)c1cc([N+](=O)[O-])cc([N+](=O)[O-])c1OC(=O)OC(C)C (stereo not drawn),outcome,[1],inactive
CCCCC1CCC(O)CC1 (stereo not drawn),outcome,[2],inactive
same,outcome,[3],inactive
same,outcome,[6],inactive
same,outcome,[4],inactive
O=CCc1ccccc1,AC50,[2],30.1 µM (active)
same,AC50,[3],19.1 µM (active)
same,outcome,[6],inactive
same,outcome,[4],inactive
same,outcome,[5],inactive
CCCCCCC(CO)CCCC (stereo not drawn),outcome,[3],inactive
same,outcome,[6],inactive
same,outcome,[4],inactive
same,outcome,[5],inactive
Oc1ccc2cc(SSc3ccc4cc(O)ccc4c3)ccc2c1,AC50,[3],78.7 µM (active)
same,AC50,[6],19.7 µM (active)
same,outcome,[4],inactive
same,outcome,[5],inactive
CCc1cc(C(C)(C)C)c(O)c(C(C)(C)C)c1,AC50,[2],33.6 µM (active)
same,AC50,[3],83.8 µM (active)
same,AC50,[6],86.2 µM (active)
same,outcome,[4],inactive
same,outcome,[5],inactive
same,outcome,[1],inactive
Cc1ccc(S(N)(=O)=O)cc1,outcome,[2],inactive
same,outcome,[4],inactive
same,outcome,[5],inactive
O=C(O)CCCCCCCCC(=O)O,outcome,[3],inactive
same,outcome,[6],inactive
same,outcome,[4],inactive
